Hit rate of the full screen: of about 340,000 compounds, about 1,000 (0.29%) were called active. No stated cut-off is given here; in the data, inconclusive means inhibition above about 29% without an active follow-up result; inactive means below that. Only a sample is shown. Results with a measured potency or affinity are listed apart.
Molecular target: Genome polyprotein (Dengue virus type 2 (strain 16681-PDK53)) (UniProt P29991)
Test: flavivirus cap methylation enzyme inhibition – biochemical, confirmation dose response, primary screen (AID 588689)
Settings: Dengue-2 NS5 methyltransferase capping enzyme assay, at 25 µM, stronger effect = higher value

SMILES | inhibition | inhibition (measured here: pilot screen replicate inhibition)
Cc1c(C(=O)c2ccc(Cl)c(Cl)c2)cnc2cc3c(cc12)OCO3 | 0.78% (inactive) | 
Nc1c(C(=O)O)sc2nc(-c3ccccc3)cc(-c3ccc(F)cc3)c12 | -4.6% (inactive) | 
Nc1c(C(=O)O)sc2nc(-c3ccccc3)cc(-c3ccccc3)c12 | -27% (inactive) | 
CCOC(=O)CC1COc2ccccc2N1C(=O)c1cccc([N+](=O)[O-])c1 (centres undefined) | -0.68% (inactive) | 
CCOc1ccc(N2C(=O)CC(N(Cc3ccco3)C(=O)CCC(=O)O)C2=O)cc1 (centres undefined) | -7.79% (inactive) | 
Cc1c(C(=O)OCC(=O)NC2CC2)oc2ccc(Br)cc12 | 4.33% (inactive) | 
CNCc1ccccc1Sc1cccc(O)c1 | -3.83% (inactive) | 
CNCc1ccccc1Sc1cc(O)ccc1O | -2.55% (inactive) | 
Cc1cc(NC(=O)CSc2ccccn2)cc(NC(=O)CSc2ccccn2)c1 | -6.51% (inactive) | 
O=C1c2ccccc2C(=O)c2cc(S(=O)(=O)Nc3ccccc3)ccc21 | -0.73% (inactive) | 
O=C(O)c1ccc(NS(=O)(=O)c2cc(Cl)ccc2Cl)cc1 | -2.78% (inactive) | 
O=C(O)c1cccc(NS(=O)(=O)c2ccc3c(c2)C(=O)c2ccccc2C3=O)c1 | 16.2% (inactive) | 
O=C(O)c1cccc(S(=O)(=O)Nc2ccc(-c3ccccc3)cc2)c1 | -3.98% (inactive) | 
O=C(O)c1ccc(Cl)c(S(=O)(=O)Nc2ccccc2Cc2ccccc2)c1 | -0.83% (inactive) | 
O=C(O)c1cccc(NS(=O)(=O)c2ccc(Oc3ccc(S(=O)(=O)Nc4cccc(C(=O)O)c4)cc3)cc2)c1 | 13.8% (inactive) | 
O=C(O)c1ccc(F)c(S(=O)(=O)Nc2ccccc2Cl)c1 | 4.09% (inactive) | 
O=C(O)c1ccc(Cl)c(S(=O)(=O)Nc2ccc(S(=O)(=O)N3CCCC3)cc2)c1 | -5.16% (inactive) | 
CC1(C)C2CCC1(CS(=O)(=O)NCc1ccc(C(F)(F)F)cc1)C(=O)C2 (centres undefined) | -2.61% (inactive) | 
CCOC(=O)N1CCN(Cc2nc3ccc([N+](=O)[O-])cc3c(=O)n2-c2ccc(OC)cc2OC)CC1 | -7.83% (inactive) | 
Cc1ccc(C2(C)NC(=O)N(CC(=O)NNC(=O)c3cc(C)oc3C)C2=O)cc1 (centres undefined) | -2.16% (inactive) | 
CC1CC1C(=O)N(C)CC(=O)Nc1ccccc1Br (centres undefined) | -5.16% (inactive) | 
Cc1cc(C(=O)OC(C)C(=O)NC2CCCCC2)c(C)o1 (centres undefined) | 3.67% (inactive) | 
O=C(NC1CC2CCCC(C1)N2CC(=O)N1CCCc2ccccc21)C1CCCCC1 (centres undefined) | -6.56% (inactive) | 
Cc1cccc(-n2cnc3sc(C)c(C)c3c2=O)c1 | 3.09% (inactive) | 
COc1cc(/C=C2/NC(=O)NC2=O)cc(Br)c1OCc1ccc(C(=O)O)cc1 | -4.44% (inactive) | 
COC(=O)c1ccc(COc2ccc(/C=N/Nc3cccc(C(=O)O)c3)cc2)cc1 | 8.5% (inactive) | 

SMILES | inhibition | inhibition (measured here: pilot screen replicate inhibition)
COC(=O)c1ccc(COc2ccccc2/C=N/NS(=O)(=O)c2ccccc2)cc1 | -8.06% (inactive) | 
C=CCc1cc(C=O)cc(OC)c1OCc1ccc(C(=O)O)cc1 | -5.83% (inactive) | 
O=C(O)c1ccc(COc2ccccc2/C=C2/NC(=O)N(c3cccc(Cl)c3)C2=O)cc1 | 6.55% (inactive) | 
O=C(O)c1ccc(COc2ccc(CO)cc2Cl)cc1 | -1.37% (inactive) | 
CN1C(=O)S/C(=C\c2ccccc2OCc2ccc(C(=O)O)cc2)C1=O | 2.95% (inactive) | 
O=C1NC(=S)N/C1=C\c1ccccc1OCc1ccc(C(=O)O)cc1 | -6.96% (inactive) | 
Cc1cccc(C(=O)OCC(=O)Nc2c(C)n(C)n(-c3ccccc3)c2=O)c1O | -4.38% (inactive) | 
N#Cc1ccc(NC(=O)c2sc3cc(C(F)(F)F)cnc3c2-c2cccs2)cc1 | -3.46% (inactive) | 
CC(C)CN(C(=O)c1ccc(N2CCCC2=O)cc1)C1CCS(=O)(=O)C1 (centres undefined) | 2.16% (inactive) | 
COc1ccc(N(C(=O)c2ccco2)C(C(=O)NC2CCCC2)c2ccc(OC)c(OC)c2)cc1 (centres undefined) | -4.04% (inactive) | 
N#Cc1ccc2ccn(CC(=O)NCc3ccco3)c2c1 | -5.46% (inactive) | 
O=C(CCn1cnc2ccccc2c1=O)Nc1ccc(Cl)c(Cl)c1 | 1.31% (inactive) | 
COc1cccc(/C=C/c2ccccn2)c1O | -0.77% (inactive) | 
CCOc1ccccc1/C=C\c1nc(O)c([N+](=O)[O-])c(=O)[nH]1 | 5.29% (inactive) | 
O=C(COc1ccccc1/C=C\c1nc(O)c([N+](=O)[O-])c(=O)[nH]1)Nc1ccccc1 | 2.19% (inactive) | 
COc1cccc(/C=N/Nc2ccc([N+](=O)[O-])cc2)c1O | -38.8% (inactive) | 
CCCCCCSc1cc(-c2nc3cc(C)ccn3c2NC2CCCCC2)ccc1OC | -8.81% (inactive) | 
O=C(c1ccc(Cn2c(=O)[nH]c3ccsc3c2=O)cc1)N1CCN(c2ccccc2)CC1 | -1.16% (inactive) | 
COc1ccc(CN(C)C(=O)c2cccc(NS(=O)(=O)c3ccccc3)c2)c(OC)c1 | 0.32% (inactive) | 
O=C(CN(c1ccc(F)cc1)S(=O)(=O)c1ccccc1)NC1CCCCCC1 | 0% (inactive) | 
Cc1ccc(/C=C/c2nc3sc(C(=O)O)c(C)c3c(=O)[nH]2)cc1[N+](=O)[O-] | -2.44% (inactive) | 
COc1cccc(CNC(=O)Cn2ccc3cc(S(=O)(=O)N4CCCC4)ccc32)c1 | -0.45% (inactive) | 
COc1ccc(N(C(=O)Cn2nnc(-c3ccc(Cl)cc3)n2)C(C(=O)NCC2CCCO2)c2ccncc2)cc1 (centres undefined) | -2.22% (inactive) | 
COc1ccc(/C=N/NC(=O)c2nn(-c3ccc(Cl)cc3)c(=O)c3c(N)scc23)cc1 | 65.9% (inactive) | 10.3%
CCOC(=O)c1nn(-c2ccccc2)c(=O)c2c(N)scc12 | 7.81% (inactive) | 
COc1ccc(/C=N/NC(=O)c2nn(-c3ccccc3)c(=O)c3c(N)scc23)cc1 | 50% (inactive) | 

SMILES | inhibition | inhibition (measured here: pilot screen replicate inhibition)
CCOC(=O)c1nn(-c2ccc(C)cc2)c(=O)c2c(N)scc12 | 12.4% (inactive) | 
Cc1ccc2c(c1)NC(=O)c1cccnc1N2 | -0.54% (inactive) | 
Cc1nnc(SC(C)C(=O)N(C)C2CCCCC2)n1N (centres undefined) | -0.37% (inactive) | 
CCOc1cc(C(=O)NCCC(=O)N2CCC3(CC2)NCCc2[nH]cnc23)cc(OCC)c1OCC | -6.21% (inactive) | 
CCCCN1CC[C@H]2C=CC[C@@H](C(=O)N3CCN(c4ccccc4)CC3)[C@H]2C1=O | -5.46% (inactive) | 
Cc1ccc(-n2nc(CN3CCOCC3)c(-c3ccccc3)c2N)cc1Cl | -2.18% (inactive) | 
O=Cc1cc(N=Nc2ccc(S(=O)(=O)O)cc2)ccc1O | 14.6% (inactive) | 
O=Cc1cc(N=Nc2ccccc2Cl)ccc1O | 11.1% (inactive) | 
CCOC(=O)c1sc(Nc2ccc(OCC)cc2)nc1C | -9.95% (inactive) | 
COc1ccc(/C=C2/C(=O)N(c3c(F)c(F)c(F)c(F)c3F)N=C2C)cc1 | 27.1% (inactive) | 
Cc1ccc(NC(=C(C#N)C#N)c2ccccc2)cc1 | 6.86% (inactive) | 
O=C1C(=O)N(CCCn2ccnc2)C(c2ccc([N+](=O)[O-])cc2)/C1=C(\O)c1ccc2c(c1)OCCO2 (centres undefined) | -1.86% (inactive) | 
O=C(C[C@@H]1C/C=C\C[C@H](Cc2ccc(F)cc2)C(=O)OCCNC1=O)N[C@H](CO)Cc1ccccc1 | -4.01% (inactive) | 
O=[N+]([O-])c1cc(Br)cc(C=Nc2ccc3c(c2)OCO3)c1O | 17.9% (inactive) | 
O=[N+]([O-])c1ccc(O)c(C=Nc2ccc3c(c2)OCCO3)c1 | 2.55% (inactive) | 
O=C(O)c1ccc(NC2OC[C@@H](O)[C@H](O)[C@H]2O)cc1 (some centres undefined) | 1.47% (inactive) | 
CC(=O)Nc1ccc(S(=O)(=O)NC2CC(=O)N(c3ccc(C)c(C)c3)C2)cc1 (centres undefined) | -8.06% (inactive) | 
CCCCn1c(N)c(N(CCC(C)C)C(=O)CCCc2nc3ccccc3s2)c(=O)[nH]c1=O | 0.96% (inactive) | 
CCSc1nc(O)c(C2OC(=O)c3c2ccc(OC)c3OC)c(=O)n1-c1ccccc1 (centres undefined) | -0.81% (inactive) | 
CCCSc1nc(O)c(C2OC(=O)c3c2ccc(OC)c3OC)c(=O)n1C (centres undefined) | 4.42% (inactive) | 
Cc1ccc(CNC(=O)Cn2c(=O)c3sccc3n(Cc3ccc([N+](=O)[O-])cc3)c2=O)cc1 | -4.46% (inactive) | 
COc1cc2c(cc1C1C(C#N)=C(N)OC3=C1C(=O)CC(C)(C)C3)OCO2 (centres undefined) | 2.7% (inactive) | 
COc1ccc(C(C(=O)NC(C)(C)C)N(C(=O)CNC(=O)c2cccs2)c2cccnc2)cc1OC (centres undefined) | 0.81% (inactive) | 
CCOC(=O)C1CCN(c2c(NCCCN(CC)c3ccccc3)c(=O)c2=O)CC1 | -1.39% (inactive) | 
CCN(CCCNC(=O)C1CCN(S(=O)(=O)CC)CC1)c1ccccc1 | 0% (inactive) | 
N#Cc1c(NC(=O)C(=O)NCCCN2CCOCC2)sc2c1CCC2 | -10.5% (inactive) | 

SMILES | inhibition | inhibition (measured here: pilot screen replicate inhibition)
COc1ccc(C(c2c(C)n(C)n(-c3ccccc3)c2=O)c2c(C)n(C)n(-c3ccccc3)c2=O)c(OC)c1OC | 4.27% (inactive) | 
COc1cccc(COC(=O)c2c(C)nn(-c3ccccc3)c2Cl)c1OC | -1.3% (inactive) | 
O=C(CC1(CC(=O)N2CCOCC2)CCCC1)Nc1ccccc1 | 1.1% (inactive) | 
Cc1[nH]n(-c2ccccc2)c(=O)c1C(c1ccccc1C(=O)O)c1c(C)[nH]n(-c2ccccc2)c1=O | -2.59% (inactive) | 
Cc1[nH]n(-c2ccccc2)c(=O)c1N=Nc1ccccc1O | -2.22% (inactive) | 
Cc1[nH]n(-c2ccccc2)c(=O)c1N=Nc1ccccc1C(=O)N1CCOCC1 | -1.82% (inactive) | 
Cc1c(C(c2cccc(O)c2)c2c(C)n(C)n(-c3ccccc3)c2=O)c(=O)n(-c2ccccc2)n1C | 0.66% (inactive) | 
Cc1[nH]n(-c2ccccc2)c(=O)c1C(C[N+](=O)[O-])c1ccc(F)cc1 (centres undefined) | 1.46% (inactive) | 
Cc1c(C(c2ccc(C(=O)O)cc2)c2c(C)n(C)n(-c3ccccc3)c2=O)c(=O)n(-c2ccccc2)n1C | -3.92% (inactive) | 
Cc1c(C(c2ccc([N+](=O)[O-])cc2)c2c(C)n(C)n(-c3ccccc3)c2=O)c(=O)n(-c2ccccc2)n1C | -2.74% (inactive) | 
Cc1ccc(C(C[N+](=O)[O-])c2c(C)[nH]n(-c3ccccc3)c2=O)cc1 (centres undefined) | 12.3% (inactive) | 
COC(=O)[C@@H]1C[C@@]2(O)[C@H](O)[C@H](O)[C@H](O)C[C@H]2N1Cc1cccc2ccccc12 | -3.14% (inactive) | 
Cc1nonc1CN(C)C(=O)CC1C(=O)NCCN1Cc1c(F)cccc1Cl (centres undefined) | 0% (inactive) | 
Cc1ccc(OCc2cc(C(=O)N3CCCC(O)C3)no2)cn1 (centres undefined) | 3.18% (inactive) | 
COc1ccc(-c2cc(C(F)(F)F)nc(NCc3cccs3)n2)cc1 | -0.64% (inactive) | 
Cc1csc(NC(=O)c2ccc(COc3ccccc3)o2)n1 | -0.81% (inactive) | 
COc1cccc(NC(=S)NC2CC3CCCC(C2)N3C2CCCC2)c1 (centres undefined) | -6.24% (inactive) | 
CCCCCN(C(=O)CCC(=O)OCc1cccc(C(F)(F)F)c1)c1c(N)n(CCCC)c(=O)[nH]c1=O | -5.15% (inactive) | 
Cc1[nH]n(-c2cccc([N+](=O)[O-])c2)c(=O)c1-c1ccccc1 | -10.7% (inactive) | 
Cc1[nH][nH]c(=O)c1C(c1ccc(O)c([N+](=O)[O-])c1)c1c(C)[nH][nH]c1=O | 5.19% (inactive) | 
O=c1c2cc([N+](=O)[O-])cc([N+](=O)[O-])c2[nH]n1-c1ccccc1 | 22.2% (inactive) | 
Cc1[nH]n(-c2ccccc2)c(=O)c1N=Nc1cccc([N+](=O)[O-])c1 | -3.97% (inactive) | 
COc1ccc(-n2c3c(cc(C(=O)NC4CCSC4=O)c2=O)C(=O)CC(C)(C)C3)cc1 (centres undefined) | 3.46% (inactive) | 
CC1(C)CC(=O)C=C(c2ccc3ccccc3c2)C1 | 6.35% (inactive) | 
CC1CCCN(CCC(=O)Nc2ccc3c(c2)CCC3)C1 (centres undefined) | -0.41% (inactive) | 
